Screening results from PubChem BioAssay.
USP17 block – human USP17-like deubiquitinase inhibition | inhibition, % at 50 µM | purified USP17, Ub-rhodamine cleavage fluorescence, 3 h | AID 1645855 | 6.5% of 47,000 active
Target sequence (A8MUK1 whole entry, looked up): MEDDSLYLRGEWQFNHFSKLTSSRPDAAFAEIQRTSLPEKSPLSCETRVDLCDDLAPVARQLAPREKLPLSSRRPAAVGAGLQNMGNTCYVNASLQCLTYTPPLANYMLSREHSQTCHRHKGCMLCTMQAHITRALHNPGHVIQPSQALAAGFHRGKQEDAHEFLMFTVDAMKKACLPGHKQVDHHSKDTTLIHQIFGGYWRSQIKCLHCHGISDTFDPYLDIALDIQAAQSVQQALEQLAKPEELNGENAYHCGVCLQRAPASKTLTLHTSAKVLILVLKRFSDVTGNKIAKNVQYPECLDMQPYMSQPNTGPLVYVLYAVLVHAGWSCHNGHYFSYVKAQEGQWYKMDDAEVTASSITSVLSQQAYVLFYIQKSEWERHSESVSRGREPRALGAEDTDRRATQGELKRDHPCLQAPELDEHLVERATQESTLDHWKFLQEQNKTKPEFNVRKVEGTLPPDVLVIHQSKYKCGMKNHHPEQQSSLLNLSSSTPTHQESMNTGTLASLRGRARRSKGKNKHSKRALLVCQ
USP28 block – blocks human USP28 ubiquitin-rhodamine cleavage; Q96RU2; purified USP28, Ub-rhodamine cleavage fluorescence, 30 min; inhibition, % at 25 µM; 3% of 47,000 active; AID 1645857
USP10 block – blocks human USP10 ubiquitin-rhodamine cleavage. purified USP10, Ub-rhodamine fluorescence, 60 min. inhibition, % at 20 µM. 1.1% of 47,000 active. AID 1645856
USP30 block – blocks human USP30 ubiquitin-rhodamine cleavage | purified USP30, Ub-rhodamine cleavage fluorescence | 5.3% of 47,000 active | inhibition, % at 25 µM
USP8 block – human USP8 deubiquitinase inhibition; 4.2% of 47,000 active; inhibition, % at 20 µM; AID 1645853; P40818; purified USP8, Ub-rhodamine cleavage fluorescence, 30 min
Numbers stand for hits; 0 = inactive; - = not tested or not shown. The list is not random: actives were taken first. Their share in the collection is about 13%. No stated cut-off is given here; in the data, active means inhibition above about 30%; inactive means the rest.

SMILES	USP17 block	USP28 block	USP10 block	USP30 block	USP8 block
Cc1nn(C)c(C)c1CC(=O)Nc1nnc(C2CCCCC2)s1	0	40.8	0	0	0
O=C(Nc1cnc(N2CCCCCC2)nc1)c1cc(F)cc(F)c1	0	0	0	0	0
Cn1c(SCC(=O)c2ccc3c(c2)OCCCO3)nnc1-c1ccc2ccccc2c1	0	31	0	49	0
O=C(CC1C(=O)N(Cc2ccccn2)c2nc3ccccc3n21)Nc1ccc(F)cc1 (stereo unspecified)	-	0	0	0	0
COc1cc(Cl)c(C)cc1NC(=O)c1nc(-c2ccncc2)no1	40	0	0	34	0
Cc1ccc(C(C(=O)NCc2ccc3c(c2)OCO3)N(C(=O)c2ccc3c(c2)OCCO3)c2cc(C)cc(C)c2)cc1 (stereo unspecified)	0	0	0	0	0
Cc1ccc(C(C)C)c(OCC(=O)Nc2ccc(S(=O)(=O)Nc3cc(C)nc(C)n3)cc2)c1	0	0	0	0	0
O=C1C2=C(C(c3ccccc3)=NCCN2)C(c2cccc(F)c2)N1c1ccccc1 (stereo unspecified)	0	0	0	32	0
O=C1CC(C(=O)Nc2ccc(F)cc2)n2nc(SCc3ccccc3)nc2N1 (stereo unspecified)	0	0	0	58.5	0
Cc1ccc(CNC(=O)Cn2c(=O)n(-c3ccccc3)c3ncccc32)cc1	51	0	0	0	33
CCOc1ccc(NC(=O)N2CCC(N3CCN(C)C(=O)C3=O)CC2)cc1	0	0	0	0	0
CC(C)CN1CCc2cc(C(=O)N3CCCC3)c(NC(C)C)nc2CC1	0	0	0	0	0
CC(c1nc(-c2ccc(Cl)cc2)no1)N1CCN(C(=O)c2ccc(F)c(F)c2)CC1 (stereo unspecified)	0	0	0	0	0
CC(c1ccc(F)cc1)n1c(=O)[nH]c2c(-c3ccccn3)nsc2c1=O (stereo unspecified)	0	0	0	0	0
CN(c1cccc(Cl)c1)S(=O)(=O)c1cccc(C(=O)OCC(=O)N(Cc2ccccc2)C(C)(C)C)c1	0	0	0	0	0
O=C(CNS(=O)(=O)c1ccc(F)cc1)N1CCCC(c2nnc3ccccn23)C1 (stereo unspecified)	0	51	0	0	57
O=C(/C=C/c1ccco1)Nc1nc2c(s1)COCC2	0	0	0	0	0
O=C(Cn1cc(S(=O)(=O)Cc2c(F)cccc2Cl)c2ccccc21)N1CCCCCC1	0	0	0	0	0
Cc1ccc(NC(=O)c2noc3c2CCc2sccc2-3)nc1	32	0	0	0	47
Cc1noc(C)c1CN1CCC(NC(=O)c2cccc(C#N)c2)C1 (stereo unspecified)	0	0	0	0	0
Cc1ccccc1Cn1c(=O)n(CCC(=O)NCc2ccco2)c(=O)c2ccccc21	0	0	0	0	38
O=C1CC(C(=O)Nc2cccc(F)c2)n2nc(SCc3ccccc3)nc2N1 (stereo unspecified)	0	0	0	42.8	0
CCN(c1ccccc1)S(=O)(=O)c1ccc2[nH]cc(C(=O)NCc3cccnc3)c(=O)c2c1	0	0	0	0	38
CCN(c1cccc(C)c1)S(=O)(=O)c1ccc2[nH]c(=O)ccc2c1	0	0	0	0	0
C/C=C1\CN(C(=O)C(NC(=O)[C@H](N)[C@@H](O)[C@H](O)COC(N)=O)[C@H]2O[C@@H](n3cc(CO)c(=O)[nH]c3=O)[C@H](O)[C@@H]2O)[C@@H]1C(=O)O (stereo partly specified)	0	0	0	0	0
SMILES	USP17 block	USP28 block	USP10 block	USP30 block	USP8 block
CCS(=O)(=O)N1CCc2cc(C(=O)Nc3ccc4c(c3)OCCO4)ccc21	0	93	0	0	0
O=C(NCC(=O)N1CCN(c2ccccc2)CC1)c1ccccc1	0	0	0	0	0
COc1ccccc1NC(=O)CNC(=O)c1nn(-c2ccc(OC)c(OC)c2)c(=O)c2ccccc12	68	0	0	0	0
Fc1ccc2[nH]c3c(N4CCCC4)ncnc3c2c1	0	0	0	0	0
CC(=O)c1cccc(NC(=O)C(C)OC(=O)c2cc3ccccc3[nH]2)c1 (stereo unspecified)	60	36	0	45	0
CCc1nc(-c2ccc(C)c(S(=O)(=O)NCC(C)c3ccccc3)c2)no1 (stereo unspecified)	0	0	0	0	0
C=C(C)[C@@H]1CC[C@]2(C)[C@H](CC[C@@H]3[C@@H](C(C)(O)CCC=C(C)C)CC[C@]32C)[C@@]1(C)CCC(=O)O (stereo partly specified)	99	69	93	93	91
FC(F)(F)c1cnc(/C=C/Nc2cccc(Oc3ncc(C(F)(F)F)cc3Cl)c2)c(Cl)c1	0	0	0	0	75
CCC(C)[C@H](NC(=O)N1CCn2c1nc1ccccc12)C(=O)NCCc1ccccc1 (stereo partly specified)	35	0	0	30	0
Cc1ccc2nc(N3CCN(c4ccccc4F)CC3)c(-n3nc(C)cc3C)nc2c1	0	0	0	0	0
CC1CC(C)CN(C(=O)CCc2nnc3ccc(N4CCCC4)nn23)C1 (stereo unspecified)	0	0	0	31	0
CC(OC(=O)CCc1nc2ccccc2[nH]c1=O)C(=O)Nc1cccc(Cl)c1Cl (stereo unspecified)	0	0	0	0	0
COc1cccc(-c2cc(=O)[nH]c(Nc3nc(C)c4ccccc4n3)n2)c1	0	0	0	58	0
COc1ccc(Sc2nc(-c3ccccn3)ncc2OC)cc1	0	0	0	35	0
O=C1NC2(COC3(CCN(Cc4ccc(F)cc4)CC3)C2)Nc2ccccc21 (stereo unspecified)	0	0	0	0	0
O=C(O)c1c(CNC2CCCC2)c2ccccc2n1Cc1ccc(F)cc1	0	0	0	0	0
COc1ccc(Cc2nc(-c3ccc(=O)[nH]c3)no2)cc1OC	0	33	0	0	0
CCCn1c(=O)c(-c2ccc(C(=O)NCc3ccc(OC)cc3)cc2)nc2cccnc21	87	0	33	32	65
O=C(Nc1ccc(Cn2cncn2)cc1)c1ccc2c(c1)OCO2	0	45	0	0	0
Cc1ccc(CNC(=O)C2CCCN(S(=O)(=O)N(C)C3CCCCC3)C2)cc1 (stereo unspecified)	0	0	0	0	0
Cc1nn(C)c2c1[C@@H](c1ccc3c(c1)OCCO3)[C@H](NC(=O)c1ccc(Cl)cc1)C(=O)N2	0	0	0	0	0
Cc1sc(NCc2ccccc2)nc1-c1ccccc1	0	40	0	0	0
N#Cc1ccc(NC(=O)COC(=O)c2ccccc2Nc2ccccc2)cc1	34	0	0	0	0
O=C(c1cc2ccccc2o1)[C@@H]1[C@@H]2CCCN2[C@]2(C(=O)Nc3c(Cl)cccc32)[C@@]12C(=O)Nc1ccccc12	0	0	0	0	0
N#Cc1ccccc1Cn1c(=O)n(Cc2ccco2)c(=O)c2ccccc21	54	38	0	33	0
O=C(Cn1cncc(C(=O)NC2CCCC2)c1=O)Nc1cccc(F)c1	82	0	0	0	0
COc1cccc(CNc2ccc(C)cn2)c1O	0	0	0	0	0
COc1cc(OC)cc(C(=O)NC(c2ccccc2)c2cccnc2)c1 (stereo unspecified)	0	0	0	0	0
O=C(NCCc1ccccn1)c1cn2ccccc2n1	0	0	0	0	0
